Screening results: PubChem, National Center for Advancing Translational Sciences (NCATS)
IL-1B inflam inh: inflammasome signaling inhibition, IL-1 beta readout; THP-1 LPS/ATP IL-1B secretion, AlphaLISA, 16 h; stronger effect = lower value; activity change, % at 57.5 µM; hit rate 4.7% among 360,000; in the data active = activity change below about -50%; inconclusive = mostly about -30% to -49%
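THP-1 cells pretreated 1 hr with compounds (up to 57.5 uM final), then stimulated with LPS (250 ng/mL final) plus ATP (1.25 mM final); secreted IL-1B measured by AlphaLISA after 16 hr, decreased signal indicating inhibition.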
DT40 TDP1 CPT: DT40-hTDP1 cell growth loss with CPT. chicken DT40 Tdp1-/-;hTDP1 cells + 20 nM CPT, ATP luminescence, 48 h. Potency, µM (doses to about 46.2 µM), for inactives: at the highest dose activity change, negative = growth inhibition, hits mostly inhibitors. hit rate 12% among 420,000; note: potency is the fitted concentration of half-maximal effect; nearly all actives have a fitted effect of over 55% in size
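Chicken DT40 Tdp1-/- cells complemented with human TDP1, 400 cells/well, exposed to compounds plus 20 nM camptothecin for at least 48 h at 37 C; viability read as ATP content by CellTiter-Glo luminescence.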
ELG1 DNA repair: ELG1-dependent DNA repair inhibition; HEK293T ELG1-luciferase reporter, luminescence, 16 h; DNA damage induced by 5-fluorouridine; Potency, µM (top dose mostly 46.1 µM), inactives show at the highest dose activity change, negative = inhibition, hits mostly inhibitors; hit rate 2.3% among 330,000; note: potency is the fitted concentration of half-maximal effect; nearly all actives have a fitted effect of over 55% in size
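Quantitative HTS, concentration-response format. 2,000 cells/well co-treated with 5-fluorouridine and compound, 16 hr in 5% CO2 at 37 °C; ONE-Glo luminescence read after 30 min.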
HT1080-NT tox: kills 2HG-producing HT-1080-NT fibrosarcoma cells; Potency, µM (highest dose often 46.1 µM), inactives show at the top dose activity, negative = less viability, hits mostly cytotoxic; HT-1080-NT fibrosarcoma viability, CellTiter-Glo ATP luminescence, 48 h; hit rate 1.6% among 360,000;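 note: NT is the 2HG producing partner of a matched IDH1 knockdown line; potency is the fitted concentration of half-maximal effect; 0% = DMSO-treated cells and -100% = media-only wells without cells; nearly all actives have a fitted effect of over 55% in size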
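Read-out is CellTiter-Glo luminescence after 10 minutes at room temperature, following 48 hours' compound treatment of HT-1080-NT cells (750 cells/well, RPMI, 5% FBS, 37 degrees C).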
HT1080 IDH1KD tx: toxicity to HT-1080 IDH1 knockdown cells (counter line). HT-1080 IDH1 knockdown viability, ATP luminescence, 48 h. Potency, µM (titrated, usually from 46.1 µM), without a hit: top-dose activity, negative = toxicity, usual class: cytotoxic. hit rate 2% among 360,000. AID 686971;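 note: potency is the fitted concentration of half-maximal effect; 0% = DMSO wells and -100% = cell-free medium wells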
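% activity derives from luminescence (CellTiter-Glo), normalised to DMSO and no-cell wells. HT-1080-IDH1KD cells, 750/well, had 48 h compound exposure at 37 °C.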
DT40 TDP1 no CPT: qHTS for Inhibitors of human tyrosyl-DNA phosphodiesterase 1 (TDP1): qHTS in cells in absence of CPT; Potency, µM (highest dose often 46.2 µM), without a hit: at the top dose activity change, negative = growth inhibition, most hits filed as inhibitors; hit rate 15% among 420,000; DT40 Tdp1-/- hTDP1 cells, no CPT, ATP luminescence, 48 h; note: potency is the fitted concentration of half-maximal effect; nearly all actives have a fitted effect of over 55% in size
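Growth kinetics read by CellTiter-Glo luminescence after ≥48 hr at 37 °C. Cells: DT40 Tdp1-/- stably carrying human TDP1, 400 per well, compound exposure in the absence of CPT (DMSO vehicle).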
An asterisk follows results filed as active; ? = inconclusive; · = no result given; ! = repeats disagree; [ ] = remark or other dose. Most compounds without a hit are left out; they make up all but 19% or so of the library. Unless noted, calls come from the whole dose curve; as a rule, active = well fitted curve in the direction sought with a large enough effect; inconclusive = small, poorly fitted or top-dose-only effect, or another doubt; inactive = no such curve, though single readings can be large; an effect the other way counts as inactive or inconclusive. Unless noted, % is set by controls: 0 for no effect and ±100 for the full control effect.

SMILES	IL-1B inflam inh	DT40 TDP1 CPT	ELG1 DNA repair	HT1080-NT tox	HT1080 IDH1KD tx	DT40 TDP1 no CPT
COc1ccc(-n2ncc3c(NCCCN4CCOCC4)ncnc32)cc1	-2	-15%	?	5%	6%	-14%
Cc1ccc(Oc2ccc(NS(=O)(=O)c3cccc(C(=O)O)c3)cc2)cc1	29	-3%	0%	-5%	-4%	7.3µM*
CCc1ccc(C(=O)c2cn(CC(=O)Nc3cc(C)ccc3C)c3nc(C)ccc3c2=O)cc1	·	-13%	·	·	·	-13%
O=c1c2ccccc2nnn1COc1cccc(Cl)c1	-19	-29%	?	10%	6%	18µM*
Nc1ccc(C(=O)Nc2ccc(NC(=O)c3ccco3)c(O)c2)cc1	-20	?	-4%	4%	1%	16µM*
CCCc1noc(-c2ccc(NCc3ccc(C)cc3)c([N+](=O)[O-])c2)n1	·	?	·	·	·	-27%
COc1ccc(Cl)cc1NC(=S)NCCC(c1ccccc1)c1ccccc1	5	23µM*	-23%	3%	1%	23µM*
O=C(COC(=O)C1CC2CCCC(C1)C2=O)NNC(=O)c1ccc([N+](=O)[O-])cc1 (stereo not given)	-7	-12%	17%	-2%	-4%	-2%
Cc1ccc2cc(CN(C(=O)c3ccc4c(c3)OCO4)C3CC3)c(N(C)C)nc2c1	·	6%[9.04 µM]	·	·	·	-17%
CC(C)CN(C[C@@H](OP(=O)(O)O)[C@H](Cc1ccccc1)NC(=O)O[C@H]1CCOC1)S(=O)(=O)c1ccc(N)cc1	·	10%	·	·	·	3%
Cc1ccc(C(=O)COc2ccccc2N2C(=O)c3ccccc3C2=O)cc1	22	6%	?	-2%	16%	2%
O=C(O)c1ccc2c(c1Sc1ccccc1)C(=O)c1ccccc1C2=O	·	·	1%	·	·	·
O=S(=O)(c1ccc(Br)cc1)c1cnc2ccccc2n1	-101*	26µM*	?	?	?	?
Cc1ccccc1/C=C1\Sc2ccc(C(=O)N3CCN(c4ccccn4)CC3)cc2N(C)C1=O	-22	-1%	0%	0%	-15%	1%
Cc1cc[n+](CC(=O)c2ccc(F)cc2)cc1	·	-1%	·	·	·	-10%
COc1ccc(NC(=O)c2c(NC(=O)CNCc3ccco3)sc3c2CCC3)cc1	0	-17%	?	2%	4%	-19%
COc1cc(S(=O)(=O)Nc2cccc(C)c2)ccc1NC(=O)c1ccncc1	-11	?	?	-7%	-18%	13µM*
Cc1ccc(NC(=S)NCC(C)CSc2ccc(Cl)cc2)cc1 (stereo not given)	-20	-4%	?	2%	1%	?
CS(=O)(=O)Oc1ccc2c(c1)O/C(=C\c1cccc([N+](=O)[O-])c1)C2=O	-5	-4%	18µM*	12%	0%	-12%
Cc1ccc(C(=O)N2CCN=C2SCc2ccc([N+](=O)[O-])cc2)cc1C	-85*	?	?	-11%	-2%	?
CCCN(CCC)CC(O)Cn1c2ccccc2c2ccccc21 (stereo not given)	-75*	?	5%	-3%	6%	?
COc1ccc(Cc2nc3ccc(C(=O)NCc4cccc(C)n4)cc3o2)cc1OC	?	18µM*	·	2%	1%	?
O=[N+]([O-])c1ccc2nc(NN=Cc3ccc(O)cc3)sc2c1	-96*	29µM*	·	?	29µM*	?
CCOC(=O)c1c(NC(=O)c2nc(SCC)ncc2Cl)sc2c1CCCC2	·	11%	·	·	·	7%
COc1ccc(Cl)cc1NC(=O)CSc1nc(N2CCCCC2)nc(N2CCCCC2)n1	14	?	-2%	6%	9%	16µM*
SMILES	IL-1B inflam inh	DT40 TDP1 CPT	ELG1 DNA repair	HT1080-NT tox	HT1080 IDH1KD tx	DT40 TDP1 no CPT
CCOc1ccc(S(=O)(=O)N(C)c2ccc(OCC(=O)NCCc3ccc(OC)cc3)cc2)cc1	2	21µM*	?	2%	15%	23µM*
Cc1ccc(C)c(NC(=S)NCCSc2ccc(Cl)cc2)c1	?	21µM*	2%	?	1%	16µM*
COc1ccc(C(=O)N2CCOCC2c2cc(C(=O)NCc3ccccc3)no2)cc1 (stereo not given)	8	-6%	·	11%	3%	-8%
COC(=O)[C@H](Cc1ccccc1)NCCCn1cnc(C(=O)Nc2ccc(C)c(C)c2)n1	2	?	·	-4%	-1%	18µM*
Clc1cccc(-c2cccc3nccn23)c1	16	23µM*	·	12%	-18%	21µM*
Cc1ccc2nc(SCC(=O)N3CCC(C)CC3)nc(=O)n2c1	0	?	19%	2%	2%	-15%
CCOC(=O)CNc1c(-c2ccc(Cl)cc2)nc2cnccn12	16	6%	6%	0%	-3%	-5%
Cc1cc(=O)n2c(C(=O)Nc3ccc(C)c(C)c3)c(C(=O)Nc3ccccc3)sc2n1	-4	?	2%	11%	8%	16µM*
Cc1cc(C(=O)NNC(=O)/C=C/c2ccccc2Cl)c(C)o1	-3	-4%	6%	4%	5%	9%
CN1CCN(c2nc(-c3ccc(Cl)s3)cs2)CC1	-16	2%	?	1%	1%	?
